Test results: the supplement of paper PMC12636033
± gives the standard deviation of the averaged measurements. In all, about 33,000 sequences were measured (“E-score (rank enrichment, -0.5 to 0.5)”: median about -0.0075, highest 2% from about 0.23 on). The entries come from a sample that favours the highest values as a whole.

Tested on: WT Max(13-93) synthetic (M65Nle)
Assay: PBM 8-mer E-score (E-score (rank enrichment, -0.5 to 0.5)); higher = stronger preferential binding
Description: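 Protein binding microarray (universal PBM chip covering all 10-mers in fixed probe flanks) with chemically synthesized human Max(13-93) bHLH-LZ analogs (not full-length Max) bearing noncanonical residues (hArg, Tha, Aib, Nle at 65) and aromatic Cys staples. Read-out per 8-mer (and its reverse complement): E-score (rank-based enrichment, -0.5 to 0.5) and Z-score of median probe intensity.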

Sequence | PBM 8-mer E-score
GATATACA | 0.08271 ± 0.00014
CAAGGCTA | -0.0688 ± 0.18
CGGTCCAA | -0.19 ± 0.19
GAGAAAAC | -0.0792 ± 0.0078
GTCGGTCA | -0.151 ± 0.14
GTATGAGA | 0.109 ± 0.033
CAGACACG | -0.0764 ± 0.14
TGTTTCAA | 0.241 ± 0.011
ACGTGACA | 0.366 ± 0.014
AACACGCA | 0.134 ± 0.0072
CCGACCAG | -0.175 ± 0.0087
ACGTGAAT | 0.239 ± 0.066
GATACCAA | -0.0524 ± 0.022
GTGCACAA | -0.0677 ± 0.047
CGAGGCCG | -0.243 ± 0.075
GAGCATAA | 0.0772 ± 0.044
AAAGAAAC | 0.0488 ± 0.013
AAATGGTA | 0.253 ± 0.056
AACACATC | -0.0183 ± 0.028
ACAGCAGA | -0.0839 ± 0.019
CTATAACA | 0.129 ± 0.045
CTGTGTTA | 0.0459 ± 0.023
AACCATGT | 0.2698 ± 0.00089
AACCATGG | 0.0463 ± 0.13
ATAAAAGG | 0.0572 ± 0.12
GATGCGTA | 0.0564 ± 0.052

Sequence | PBM 8-mer E-score
ATATGTAC | 0.0738 ± 0.0056
ACAGTGTG | 0.116 ± 0.011
CCGTGCTC | -0.0456 ± 0.034
GAAAAGGC | 0.253 ± 0.15
ATGGTGCG | -0.0696 ± 0.06
ACAAACAC | 0.268 ± 0.053
ATGACAAC | 0.166 ± 0.029
ATGCACAA | 0.14 ± 0.051
CACACGTC | 0.0446 ± 0.022
TAAAGTAA | 0.05 ± 0.016
CTGGATAA | -0.0145 ± 0.043
AGAGTGAA | -0.133 ± 0.058
GTCTCACA | 0.0533 ± 0.04
TGTATTAA | 0.173 ± 0.026
GAAGCTCA | -0.152 ± 0.13
CCAACCGC | -0.126 ± 0.13
CCAACGTC | -0.0188 ± 0.032
AATGTGAC | -0.0272 ± 0.014
GCCCCGCC | 0.172 ± 0.053
ACATACGC | 0.0685 ± 0.056
TCGGACCA | -0.114 ± 0.059
AAATTACG | 0.0856 ± 0.02
AACACAGG | -0.0563 ± 0.091
CCGCATGC | 0.2 ± 0.02
ATCATAAT | 0.269 ± 0.033
CGTATGGA | -0.00324 ± 0.07

Sequence | PBM 8-mer E-score
GCTGGCCA | -0.0533 ± 0.076
AATTAATA | 0.243 ± 0.094
ATCAACAT | 0.24 ± 0.013
ATGGTCTA | -0.0528 ± 0.067
CGCGTGCA | 0.285 ± 0.03
ATGACCTC | 0.0149 ± 0.085
CTTAATGC | 0.162 ± 0.095
CCGTGGCG | -0.147 ± 0.07
ATGCATGG | 0.156 ± 0.079
AAAATACA | 0.0792 ± 0.0013
CCACATGA | 0.24 ± 0.057
ACTTGGCA | 0.0244 ± 0.14
ATTTATAA | 0.241 ± 0.035
CACATGAC | 0.317 ± 0.0056
AAGCACGG | 0.0974 ± 0.06
AAAACATA | 0.0863 ± 0.034
GTGGTGCA | 0.0246 ± 0.1
TGGGACAA | 0.233 ± 0.12
CATCGGAA | -0.106 ± 0.077
ATCATCAT | 0.245 ± 0.026
GATGTGGA | 0.152 ± 0.011
ACGTATTA | 0.165 ± 0.11
CCGACGGA | -0.238 ± 0.0081
GTGGGGAA | 0.205 ± 0.11
ACGCGGAC | 0.112 ± 0.0026
TAAGTTGA | 0.0328 ± 0.044

Sequence | PBM 8-mer E-score
ACACGTGA | 0.4747 ± 0.0033
AATGCGTA | 0.0374 ± 0.047
AAAGGTGT | 0.103 ± 0.015
AAAATATG | 0.21 ± 0.0022
CTGCTAAC | -0.118 ± 0.073
ATATATCA | 0.19 ± 0.073
TAAATACA | 0.248 ± 0.0097
ATCATCAC | 0.0578 ± 0.072
AATAACAA | 0.264 ± 0.018
AATCGATC | -0.232 ± 0.024
TAATAACA | 0.131 ± 0.0072
AACGTGTC | 0.189 ± 0.014
CTGTATTA | 0.138 ± 0.0022
GCCCGGAC | -0.319 ± 0.01
CCGTGGAC | -0.137 ± 0.023
ACATGCGT | 0.313 ± 0.081
CAAACACG | 0.285 ± 0.064
CGCGGAAA | -0.0276 ± 0.059
ATAAAGTG | 0.188 ± 0.078
ACCAGGGA | 0.0354 ± 0.19
AGTTATCA | 0.07501 ± 0.00026
TCGCATCA | 0.046 ± 0.015
AATTAAGA | 0.241 ± 0.057
ACATGCGA | 0.141 ± 0.025
CTGTAATA | 0.0153 ± 0.064
AACAAGTA | 0.0942 ± 0.0044

Sequence | PBM 8-mer E-score
AGGTGACG | -0.053 ± 0.045
ATAAAGCA | 0.264 ± 0.046
CCCGCCCG | 0.025 ± 0.078
GAATACGC | 0.0909 ± 0.01
CATAATCA | 0.101 ± 0.028
CCGTGTTC | 0.034 ± 0.081
AGGTGTAT | 0.136 ± 0.019
AAAAGTAC | 0.155 ± 0.029
GACATGGA | -0.0676 ± 0.069
AATTCCCA | 0.282 ± 0.0091
TTATATAA | 0.256 ± 0.13
CCCGTGTA | 0.183 ± 0.1
AAAATGAC | 0.174 ± 0.013
CATGATGA | 0.233 ± 0.045
ATCACGCC | 0.0823 ± 0.14
TAGTAGGA | -0.0355 ± 0.069
AGTCGTTC | -0.143 ± 0.11
AAGGACAA | -0.103 ± 0.0038
TAACATAA | 0.244 ± 0.0065
AGGATATC | 0.084 ± 0.03
CATGCTCC | 0.18 ± 0.012
ACCACTCC | 0.0165 ± 0.045
ATTCGGGA | -0.128 ± 0.12
TCGAGACA | -0.125 ± 0.06
GTAACACA | 0.238 ± 0.024
AGAGTACG | -0.124 ± 0.0062

Sequence | PBM 8-mer E-score
ACGGTCCA | -0.222 ± 0.021
AGGGGGGG | -0.162 ± 0.1
CGTGGAAC | -0.0332 ± 0.0099
CGTAACAA | 0.136 ± 0.087
AGTAAACA | 0.177 ± 0.012
AATATGCG | 0.0644 ± 0.011
ACCATTCG | -0.0773 ± 0.11
AGATTATG | -0.178 ± 0.043
AGCACGTG | 0.4878 ± 0.00074
CTTAATGA | 0.0202 ± 0.07
CCATTTTA | 0.0902 ± 0.15
AAGCATCC | 0.0408 ± 0.066
GAAGACAA | -0.00129 ± 0.039
CATATGCG | 0.252 ± 0.015
CAAATACG | 0.138 ± 0.086
TGTTATAA | 0.255 ± 0.026
CTAAATAA | 0.119 ± 0.1
ACATGTGG | 0.36 ± 0.049
CCATGCAA | 0.127 ± 0.083
AGACTTAC | 0.0412 ± 0.036
ACCACGCA | 0.104 ± 0.042
AAAAAACA | 0.158 ± 0.071
CGCTGGCC | -0.289 ± 0.025
AAGACACA | 0.0963 ± 0.021
AATACCAT | 0.239 ± 0.0086
GATTATAA | 0.134 ± 0.066

Sequence | PBM 8-mer E-score
AGCATGCT | 0.165 ± 0.028
CGATATAC | 0.0759 ± 0.16
GTAAGTTA | 0.0737 ± 0.022
ACTCTCTG | -0.0092 ± 0.11
AATTATAG | 0.279 ± 0.07
ATATTACA | 0.197 ± 0.017
GACCCCGC | -0.0133 ± 0.0045
AACATGTC | 0.12 ± 0.037
GCATGTGA | 0.314 ± 0.013
GAATAACA | 0.242 ± 0.094
AAACAAAC | 0.0359 ± 0.011
CCCCTCCG | 0.044 ± 0.086
AAACAAAA | 0.284 ± 0.023
AAGTTGGG | -0.0303 ± 0.066
TACGTATA | 0.094 ± 0.091
AGACCTCA | -0.0265 ± 0.028
AGCAGAAG | -0.0139 ± 0.09
ACATAACA | 0.215 ± 0.0054
ACTTAAAC | 0.0371 ± 0.073
CACGCGTG | 0.349 ± 0.015
CATGCCCA | 0.00676 ± 0.079
ATAAAAAG | 0.283 ± 0.11
